SKKanGAS inh – blocks kanamycin growth of S. pyogenes SKKanGAS strain | inhibition, % at 7.5 µM | 1.3% of 300,000 active | BacTiter-Glo, 6 h;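 active = mean replicate score, as percent of positive control median, at least 50; inconclusive = mean below 50 but one replicate at or above 50; inactive = mean and every replicate below 50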;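 also: strain carries kanamycin resistance gene driven by streptokinase promoter and grows in 40 µg/ml kanamycin; loss of luminescence reflects streptokinase promoter inhibition or plain growth inhibition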
aSyn UTR inh – MLPCN primary screen, SNCA 5' untranslated region; inhibition, % (tested at 7.5 µM); 0.82% of 300,000 active; alpha-synuclein 5'UTR reporter, inhibitor activity; AID 1813; in the data active = inhibition above about 60%; inconclusive = no clear call, values can overlap the other calls;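 also: H4 neuroglioblastoma cells stably carrying SNCA 5'UTR luciferase fusion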
KLF5 inh – suppresses KLF5 promoter-driven expression. inhibition, % at 5 µM. 0.23% of 290,000 active. DLD-1 KLF5 promoter-luciferase reporter, luminescence;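 active = inhibition above a per-plate limit of that plate's mean compound inhibition plus 3 SD, cut at about 60% in these data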;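 also: higher means less KLF5 promoter-driven luciferase light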
IEC-6 cytotox – IEC-6 cytotoxicity, counter-screen for KLF5 inhibitors; luminescence viability; inhibition, % at 5 µM; 0.78% of 290,000 active; AID 1825; in the data active = inhibition above about 22%
CSC inhib – blocks cancer stem cells; cancer stem cell-like cells viability, luminescence; 1.1% of 300,000 active; AID 2717; inhibition, % at 7.5 µM; in the data active = inhibition above about 75%; inconclusive = no clear call, values can overlap the other calls; tested in HMLE shEcad cells
Large screens that a line does not name were inactive. Only some compounds are listed: those with a hit (about 3% of all), similar ones and a draw of the others.

O=C(c1ccco1)N1CCN(C(=O)C2CC(=O)N(c3ccccc3)C2)CC1 (centres undefined)	none
COc1ccc2nc3cc(Cl)ccc3c(Nc3cc(C(C)C)c(O)cc3C)c2c1	CSC inhib 103
Cc1c(NCc2cc(Cl)cc(Cl)c2O)c(=O)n(-c2ccccc2)n1C	SKKanGAS inh 85
Cc1ccc(N(CC(=O)Nc2cccc(C)c2)S(=O)(=O)c2cccc3nonc23)cc1	none
CC1S/C(=N/N=C/c2cccc([N+](=O)[O-])c2)NC1=O (centres undefined)	CSC inhib 88
CCCCC(=O)NC(=S)Nc1cccc(NC(=O)c2ccco2)c1	none
N=C1S/C(=C\c2ccco2)C(=O)N1c1nccs1	SKKanGAS inh 81 (no result: CSC inhib)
Cc1cccc(C)c1Nc1nnc(SCC(=O)c2ccc3c(c2)NC(=O)CO3)s1	none
COc1cc(C(=O)N2CCN(c3cc(Cl)ccc3Cl)CC2)cc(OC)c1OC	aSyn UTR inh 89, IEC-6 cytotox 61
Cc1cc(C)nc(OC(C(=O)O)C(OCCc2ccccc2)(c2ccc(F)cc2)c2ccc(F)cc2)n1 (centres undefined)	none
O=C(CCCN1C(=O)/C(=C/c2ccc3c(c2)OCO3)SC1=S)Nc1cccc(C(=O)O)c1	aSyn UTR inh 73
CCC(C)Sc1ccc(-c2nc3ccc(Cl)cn3c2NCc2ccccc2)cc1 (centres undefined)	none (no result: SKKanGAS inh, aSyn UTR inh, KLF5 inh, IEC-6 cytotox)
O=C(OCC(=O)N1CCN(c2ccccc2)CC1)c1ncc(Cl)c(Cl)c1Cl	none (no result: KLF5 inh, IEC-6 cytotox)
COc1ccc(C2CC(c3c(O)cc(C)oc3=O)=NCCS2)c(OC)c1 (centres undefined)	CSC inhib 80 (no result: SKKanGAS inh, aSyn UTR inh)
CC1CCN(c2ccccc2NC(=S)NC(=O)c2cccs2)CC1	SKKanGAS inh 87
COc1ccccc1CNC(=O)c1ccc(N2CCOCC2)c([N+](=O)[O-])c1	none
COc1ccc(/C=C/C(=O)NC(=S)Nc2ccccc2)cc1OC	none
C/C(=N\NC(=O)CSc1ncccn1)c1ccc2c(c1)OCCO2	none
Cc1ccc(NC(=O)c2ccc(OC(=O)COc3ccc(Cl)cc3C)cc2)cc1	none
COc1ccccc1C(=O)Nc1ccc2c(c1)n(C)c(=O)n2C	none
O=C(O)c1ccc(Cl)c(S(=O)(=O)N(Cc2ccccc2)c2ccc(F)cc2)c1	CSC inhib 96
COc1ccccc1N1CCN(C(=O)COc2ccc(S(=O)(=O)NC(C)(C)C)cc2)CC1	none
CC(OC(=O)c1cccs1)C(=O)NC1CCCCC1C (centres undefined)	CSC inhib 96 (no result: SKKanGAS inh, aSyn UTR inh, KLF5 inh, IEC-6 cytotox)
COc1ccc(C(=O)Nc2ccc(N3CCN(C(=O)c4cccs4)CC3)cc2)cc1Br	none
Cc1ccnc(N2C(=O)CSC2c2ccc(Cl)cc2)c1 (centres undefined)	none
Cc1ccc(C(=O)Nc2nnc(-c3ccco3)o2)cc1C	SKKanGAS inh inconclusive
CC(Oc1ccc(Cl)cc1Cl)C(=O)NC1=NN(c2ccccc2)C(=O)C1 (centres undefined)	SKKanGAS inh 94
O=C(CCCN1C(=O)c2ccccc2C1=O)Nc1nnc(C2CC2)s1	none (no result: CSC inhib)
CCOc1ccc(S(=O)(=O)NCc2ccc3c(c2)OCO3)cc1C(=O)O	none
COc1ccc(-c2cc(C(=O)Nc3cc(S(=O)(=O)N4CCOCC4)ccc3N3CCOCC3)c3ccccc3n2)cc1	none
Cc1nc(N/N=C\c2ccc3c(c2)OCO3)sc1C	SKKanGAS inh 53
CCCn1c(=O)c(C(=O)Nc2ccccc2)c(O)c2ccccc21	none
Cc1c(C(=O)Nc2ccc(Oc3ccccc3)cc2)sc2nc3n(c(=O)c12)CCC3	SKKanGAS inh 56 (no result: CSC inhib)
O=C(NC(=S)NNC(=O)c1cccs1)c1ccc(Br)o1	SKKanGAS inh 101.1
N#CC(C#N)=C1C=CC=CN1/C(=C\c1ccco1)C(=O)c1ccc(Br)cc1	none (no result: SKKanGAS inh, aSyn UTR inh)
CCn1c(=O)c(C(=O)Nc2ccccc2C)c(O)c2ccccc21	none
Cc1cc(C)c2[nH]c(O)c(N=NC3=NC(=O)CS3)c2c1	none
Oc1ccc(N2CCN(c3nc(-c4cccs4)nc4ccccc34)CC2)cc1	CSC inhib 87
O=[N+]([O-])c1cccc(NC(=S)Nc2nc(-c3ccc(Cl)cc3Cl)cs2)c1	SKKanGAS inh inconclusive, aSyn UTR inh 73, CSC inhib 93
CCN(CC)CCOC(=O)c1ccc(NC(=O)CCCN2C(=O)S/C(=C/c3ccc(OC)cc3)C2=S)cc1	aSyn UTR inh 97
COC(=O)Cc1cc(=O)[nH]c(Nc2nc3ccccc3o2)n1	none
O=C(O)CSc1c(-c2ccccc2)c2cc(Cl)ccc2[nH]c1=O	none
Cc1cc2oc(=O)cc(Cn3ncc(Cl)c(Cl)c3=O)c2cc1Cl	CSC inhib 80
Cc1cccc(C)c1NC(=O)C(c1ccc([N+](=O)[O-])cc1)N(C)C(=O)c1ccccn1 (centres undefined)	none
O=C(/C=C/c1ccccc1)NC(=S)NNC(=O)Cc1cccs1	SKKanGAS inh 78.9
CC1(C(=O)OCC(=O)Nc2nc(-c3ccc(F)c(F)c3)cs2)CC1(Cl)Cl (centres undefined)	SKKanGAS inh 71
CC1=Nc2cc(C(=O)NCCCOC(C)C)ccc2Sc2ccccc21	none
Cc1ccc2nc(N3C(=O)CNC3=S)sc2c1	SKKanGAS inh 89
Cc1cccc(-c2nc(CS(=O)CC(=O)N3CC(C)CC(C)C3)c(C)o2)c1 (centres undefined)	none
O=C(NCCCN1CCOCC1)c1ccc(Sc2ccc(Br)cc2)c([N+](=O)[O-])c1	CSC inhib 76
CCCCCN(C(=O)CCC(=O)OCC(=O)c1ccc(C(C)CC)cc1)c1c(N)n(CCCC)c(=O)[nH]c1=O (centres undefined)	none (no result: KLF5 inh, IEC-6 cytotox)
Cc1ccc(NC(=S)NNC(=S)Nc2cccc(C(F)(F)F)c2)cc1	SKKanGAS inh 88
Cc1ccc(C(=O)c2coc3c2C(=O)C(=O)c2ccccc2-3)cc1	none
CCn1c(=O)c(C(=O)NCCc2ccccc2)c(O)c2ccccc21	CSC inhib 94.9
Cc1ccc(C(=O)CC(=O)COc2ccc(Cl)cc2C)cc1	SKKanGAS inh 101
O=C(Nc1nnc(-c2ccccc2)o1)Nc1ccccc1Cl	none
O=C(N/N=C\c1ccc([N+](=O)[O-])s1)c1cncc(Br)c1	aSyn UTR inh 77
CN1CCN(C(=S)NC(=O)c2ccc(S(=O)(=O)N3CCOCC3)cc2)CC1	none (no result: CSC inhib)
CCOC(=O)c1sc(NC(=O)CSc2n[nH]c(CC(C)C)n2)nc1C	none
c1cn2c(NC3CCCCC3)c(-c3ccc(SC4CCCCC4)cc3)nc2cn1	SKKanGAS inh 89, CSC inhib 126 (no result: KLF5 inh, IEC-6 cytotox)
O=C(NNC(=O)c1ccccc1OCc1ccccc1)c1ccccc1O	aSyn UTR inh 65
C[C@H]1CN([C@@H](C)CO)C(=O)Cc2cc(NC(=O)Cc3ccccc3)ccc2O[C@H]1CN(C)C(=O)Nc1cccc2ccccc12	none (no result: SKKanGAS inh, aSyn UTR inh, KLF5 inh, IEC-6 cytotox)
Cc1ccc(S(=O)(=O)N(C)c2ccc(C(=O)Nc3ccccc3C(=O)N3CCOCC3)cc2)cc1	none
CCN(CC)C(=S)Sc1c(-c2ccccc2)c2cc(Cl)ccc2[nH]c1=O	SKKanGAS inh 92
O=C(NCc1cccnc1)NC1CC(=O)N(c2ccc3c(c2)OCCO3)C1 (centres undefined)	none
O=C1N=c2ccccc2=C1c1sc(=S)n(NC(=O)c2ccccc2)c1O	none
COc1cc(/C=C2/SC(=S)N(CCC(=O)Nc3ccccc3)C2=O)cc(OC)c1OC	none
CCCCCCCC(=O)NNC(=O)c1c(O)c2ccccc2n(CCC)c1=O	SKKanGAS inh 111

From PubChem BioAssay
